PubChem BioAssay (EPA / NIEHS)
Inconclusive results are not listed. Calls of active or inactive are those of the source. How the source made its calls, unless noted: active means hit-call score of the fitted dose curve at least 0.9, where 1 is the maximum; inactive means score below 0.9.

Tests used:
[1] = BSK_LPS_PGE2: BioMAP Diversity Plus: LPS Assay for Prostaglandin E2 (PGE2) Biomarker Activity (AID 2283082); details: primary human HUVEC with PBMC; actives raise or lower the signal
Outline: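 Primary human endothelial cells and blood mononuclear cells, co-cultured with LPS, receive test chemical; PGE2 ELISA follows at 24 h, with SRB-stained parallel cultures flagging cytotoxicity.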

[2] = read-out: Macrophage colony-stimulating factor (MCSF), CSF1 (gene 1435); assay: BSK_LPS_MCSF: BioMAP Diversity Plus: LPS Assay for Macrophage colony-stimulating factor (MCSF) Biomarker Activity (AID 2283083); details: primary human HUVEC with PBMC; actives raise or lower the signal
Outline: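 Compound is added to a human vascular primary co-culture of umbilical vein endothelium and blood mononuclear cells. After 24 h, M-CSF is quantified by ELISA. Signal changes are fitted in both directions against DMSO.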

[3] = read-out: Tissue Factor, F3 (gene 2152); assay: BSK_LPS_TissueFactor: BioMAP Diversity Plus: LPS Assay for Tissue Factor Biomarker Activity (AID 2283084); details: primary human HUVEC with PBMC; actives raise or lower the signal
Outline: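 In this co-culture system of umbilical vein endothelium with PBMC, stimulated with LPS, cell-surface CD142 is detected by ELISA at 24 h. Endpoint values derive from bidirectional fitting, DMSO serving as baseline.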

[4] = read-out: Tumor necrosis factor (Homo sapiens) (UniProt P01375); assay: BSK_LPS_TNFa: BioMAP Diversity Plus: LPS Assay for Tumour Necrosis Factor alpha (TNFa) Biomarker Activity (AID 2283085); details: primary human HUVEC with PBMC; actives raise or lower the signal
Outline: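 ELISA-based TNFa endpoint in a human endothelial–PBMC co-culture sampled 24 h post-exposure. Curves were fitted in both directions using DMSO as baseline of activity.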

[5] = read-out: Vascular cell adhesion molecule 1 (VCAM1), VCAM1 (gene 7412); assay: BSK_LPS_VCAM1: BioMAP Diversity Plus: LPS Assay for Vascular cell adhesion molecule 1 (VCAM1) Biomarker Activity (AID 2283086); details: primary human HUVEC with PBMC; actives raise or lower the signal
Outline: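 Measured by ELISA: VCAM-1 in LPS-activated HUVEC/PBMC co-cultures 24 h after treatment. Values reflect bidirectional fitting with DMSO as baseline.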

CD38, CD38 (gene 952) = assay: BSK_SAg_CD38: BioMAP Diversity Plus: SAg Assay for CD38 Biomarker Activity (AID 2283087); details: primary human HUVEC with PBMC; actives raise or lower the signal
Outline: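 Measures CD38 on a human endothelial/PBMC co-culture driven by SEB and TSST-1, 24 h after compound exposure, using ELISA with fluorescence detection; DMSO defines baseline for bidirectional curve fitting.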

CD40, CD40 (gene 958) = assay: BSK_SAg_CD40: BioMAP Diversity Plus: SAg Assay for CD40 Biomarker Activity (AID 2283088); details: primary human HUVEC with PBMC; actives raise or lower the signal
Outline: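 Fluorescence ELISA read-out of CD40 from umbilical vein endothelium plus peripheral blood mononuclear cells, sampled 24 h after dosing. Values come from bidirectional curve fitting with DMSO as baseline.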

CD69, CD69 (gene 969) = assay: BSK_SAg_CD69: BioMAP Diversity Plus: SAg Assay for CD69 Biomarker Activity (AID 2283089); details: primary human HUVEC with PBMC; actives raise or lower the signal
Outline: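 Primary human vascular co-culture (umbilical vein endothelium with peripheral blood mononuclear cells) exposed to test chemical for 24 h. CD69 levels quantified by fluorescence ELISA; DMSO served as negative control for bidirectional fitting.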

[6] = read-out: Monocyte Chemoattractant Protein-1 (MCP1), CCL2 (gene 6347); assay: BSK_SAg_MCP1: BioMAP Diversity Plus: SAg Assay for Monocyte Chemoattractant Protein-1 (MCP1) Biomarker Activity (AID 2283090); details: primary human HUVEC with PBMC; actives raise or lower the signal
Outline: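 Values derive from bidirectional fitting of ELISA-measured MCP1 against DMSO controls. Readings were taken 24 h after dosing human vascular endothelial cells co-cultured with peripheral blood mononuclear cells under superantigen stimulation.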

[7] = read-out: E-selectin (Homo sapiens) (UniProt P16581); assay: BSK_SAg_Eselectin: BioMAP Diversity Plus: SAg Assay for Eselectin Biomarker Activity (AID 2283091); details: primary human HUVEC with PBMC; actives raise or lower the signal
Outline: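 Primary human endothelial cells and peripheral blood mononuclear cells were co-cultured and exposed to chemical for 24 hours. E-selectin levels were then quantified by ELISA, with bidirectional curve fitting normalised to DMSO controls.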

[8] = read-out: Monokine induced gamma interferon (MIG), CXCL9 (gene 4283); assay: BSK_SAg_MIG: BioMAP Diversity Plus: SAg Assay for Monokine induced gamma interferon (MIG) Biomarker Activity (AID 2283092); details: primary human HUVEC with PBMC; actives raise or lower the signal
Outline: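 Endothelial cells and PBMC were co-cultured, exposed to test chemicals, and sampled 24 h later. MIG was measured by ELISA, and responses were fitted in both directions relative to DMSO.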

[9] = BSK_SAg_PBMCCytotoxicity: PBMC Cytotoxicity Assessment in the BioMAP Diversity Plus: SAg Assay (AID 2283093); details: primary human HUVEC with PBMC;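 further: PBMC viability measured as Alamar Blue reduction fluorescence at 546/580 nm; fitted both ways against DMSO so a hit may be loss or gain of signal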
Outline: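 Alamar Blue reduction (6 h, ex/em 546/580 nm) read after 90 h culture of PBMC pre-dosed 1 h then stimulated with SEB plus TSST-1, 20 ng/mL each. Gain or loss of signal fitted relative to DMSO.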

[10] = read-out: Interleukin-8 (IL8), CXCL8 (gene 3576); assay: BSK_SAg_IL8: BioMAP Diversity Plus: SAg Assay for Interleukin-8 (IL8) Biomarker Activity (AID 2283094); details: primary human HUVEC with PBMC; actives raise or lower the signal
Outline: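 Primary human endothelial cells with PBMC, exposed 24 h; IL-8 determined by ELISA, analysed bidirectionally relative to DMSO.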

[11] = BSK_SAg_Proliferation: Cell Proliferation Assessment in the BioMAP Diversity Plus: SAg Assay (AID 2283095); details: primary human HUVEC with PBMC;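 further: relative cell number as total protein by SRB absorbance in sub-confluent culture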
Outline: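 A human primary co-culture of umbilical vein endothelium and blood mononuclear cells receives compound; relative cell number is quantified at 96 h by SRB staining and 560 nm absorbance, with DMSO-referenced bidirectional curve fitting.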

[12] = BSK_SAg_SRB: Viability Assessment in the BioMAP Diversity Plus: SAg Assay (AID 2283096); details: primary human HUVEC with PBMC;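 further: cells read one day after compound addition; hits may be either gain or loss of signal compared with DMSO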
Outline: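 SRB absorbance at 560 nm served as the viability read-out. Cells (HUVEC plus peripheral blood mononuclear cells) were TCA-fixed and stained 24 h post-dosing; activity fitted in both directions against DMSO controls.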

[13] = target: human CYP2B6, CYP2B6 (gene 1555) (UniProt P20813); assay: NVS_ADME_hCYP2B6: NovaScreen (NVS) CYP450-related Enzyme Activity (ADME) Assay for human CYP2B6 (AID 2283101; active means hit-call score of the fitted dose curve at least 0.9, where 1 is the maximum)
Chain of human CYP2B6, CYP2B6 (gene 1555) (P20813 whole entry, looked up): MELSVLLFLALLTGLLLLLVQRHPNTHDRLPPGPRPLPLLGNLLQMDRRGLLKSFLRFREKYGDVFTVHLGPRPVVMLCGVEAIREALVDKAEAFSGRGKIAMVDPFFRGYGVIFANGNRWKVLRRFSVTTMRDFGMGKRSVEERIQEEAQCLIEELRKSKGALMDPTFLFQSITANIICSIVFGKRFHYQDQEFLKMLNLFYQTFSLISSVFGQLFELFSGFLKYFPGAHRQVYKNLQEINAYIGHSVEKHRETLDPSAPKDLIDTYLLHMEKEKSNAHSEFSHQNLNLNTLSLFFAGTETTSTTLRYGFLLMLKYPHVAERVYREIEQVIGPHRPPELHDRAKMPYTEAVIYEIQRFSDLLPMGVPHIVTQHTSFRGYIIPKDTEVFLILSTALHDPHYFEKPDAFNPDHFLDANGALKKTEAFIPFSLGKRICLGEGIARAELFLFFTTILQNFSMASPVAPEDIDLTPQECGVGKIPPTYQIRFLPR
Outline: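 Cell-free recombinant enzyme assay with a fluorogenic substrate; fluorescence intensity read 1 hour after dosing. Loss of signal relative to acetonitrile negative control indicates inhibition. Primary screen run in duplicate at 10 uM, actives then tested in concentration series.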

[14] = target: human CYP1A2, CYP1A2 (gene 1544) (UniProt P05177); assay: NVS_ADME_hCYP1A2: NovaScreen (NVS) CYP450-related Enzyme Activity (ADME) Assay for human CYP1A2 (AID 2283102; active means hit-call score of the fitted dose curve at least 0.9, where 1 is the maximum)
Chain of human CYP1A2, CYP1A2 (gene 1544) (P05177 whole entry, looked up): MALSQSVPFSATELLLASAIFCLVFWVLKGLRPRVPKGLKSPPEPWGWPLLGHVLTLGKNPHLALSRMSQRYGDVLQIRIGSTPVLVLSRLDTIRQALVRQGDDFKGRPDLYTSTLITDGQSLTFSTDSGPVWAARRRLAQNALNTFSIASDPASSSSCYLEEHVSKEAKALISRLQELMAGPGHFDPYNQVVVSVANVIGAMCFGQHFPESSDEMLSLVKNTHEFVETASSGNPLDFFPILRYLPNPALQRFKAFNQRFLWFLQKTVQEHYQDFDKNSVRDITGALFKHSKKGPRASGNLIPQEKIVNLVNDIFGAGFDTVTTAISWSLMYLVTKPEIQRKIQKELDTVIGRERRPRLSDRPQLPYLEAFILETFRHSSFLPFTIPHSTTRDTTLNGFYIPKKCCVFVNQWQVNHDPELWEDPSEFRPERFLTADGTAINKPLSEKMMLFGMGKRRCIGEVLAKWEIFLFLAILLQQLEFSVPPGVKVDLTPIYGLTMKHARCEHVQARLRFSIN
Outline: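 Compounds were tested at 10 uM in duplicate against recombinant CYP1A2 produced in insect cells. Enzyme activity was measured by fluorescence 0.5 h after dosing, with loss of signal versus acetonitrile control. Active compounds were re-tested in concentration series.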

Measured: AC50

Chain of Tumor necrosis factor (Homo sapiens) (P01375 whole entry, looked up): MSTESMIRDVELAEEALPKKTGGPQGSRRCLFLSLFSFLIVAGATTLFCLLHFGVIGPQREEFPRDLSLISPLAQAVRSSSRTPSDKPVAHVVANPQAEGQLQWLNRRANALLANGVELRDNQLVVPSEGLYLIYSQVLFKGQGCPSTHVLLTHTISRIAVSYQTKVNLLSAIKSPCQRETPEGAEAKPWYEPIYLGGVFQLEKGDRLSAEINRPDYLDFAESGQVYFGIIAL
Chain of E-selectin (Homo sapiens) (P16581 whole entry, looked up): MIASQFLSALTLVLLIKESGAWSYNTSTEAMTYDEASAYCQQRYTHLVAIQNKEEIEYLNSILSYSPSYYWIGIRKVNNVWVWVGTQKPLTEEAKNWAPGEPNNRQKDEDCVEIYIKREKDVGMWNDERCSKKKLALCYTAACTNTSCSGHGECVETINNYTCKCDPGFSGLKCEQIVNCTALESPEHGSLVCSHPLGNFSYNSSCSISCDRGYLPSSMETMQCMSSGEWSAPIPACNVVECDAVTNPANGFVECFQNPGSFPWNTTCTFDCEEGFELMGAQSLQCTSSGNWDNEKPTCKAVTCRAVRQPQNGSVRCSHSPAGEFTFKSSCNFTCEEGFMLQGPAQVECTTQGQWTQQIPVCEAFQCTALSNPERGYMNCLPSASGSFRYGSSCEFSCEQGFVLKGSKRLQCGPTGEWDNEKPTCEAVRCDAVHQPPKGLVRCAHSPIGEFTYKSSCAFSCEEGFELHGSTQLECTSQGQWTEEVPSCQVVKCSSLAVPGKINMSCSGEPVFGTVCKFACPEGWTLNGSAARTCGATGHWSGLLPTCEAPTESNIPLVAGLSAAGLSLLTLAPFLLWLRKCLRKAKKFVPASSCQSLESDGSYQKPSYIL

Nc1nc(N)c2nc(CNc3ccc(C(=O)N[C@@H](CCC(=O)O)C(=O)O)cc3)cnc2n1
inactive: [1] | [2] | [3] | [4] | [5] | CD38, CD38 (gene 952) | CD40, CD40 (gene 958) | CD69, CD69 (gene 969) | [6] | [7] | [8] | [9] | [10] | [12]
active: [11] 3.22 µM

CCOC(=O)CCC(=O)OCC
inactive: [1] | [2] | [3] | [4] | [5] | CD38, CD38 (gene 952) | CD40, CD40 (gene 958) | CD69, CD69 (gene 969) | [6] | [7] | [8] | [9] | [10] | [11] | [12] | [13] | [14]

CNC(=O)[C@H]1O[C@@H](n2cnc3c(NCc4cc(Cl)ccc4OCc4cc(C)no4)ncnc32)[C@H](O)[C@@H]1N
inactive: [1] | [2] | [3] | [4] | [5] | CD38, CD38 (gene 952) | CD40, CD40 (gene 958) | CD69, CD69 (gene 969) | [6] | [7] | [8] | [9] | [10] | [11] | [12]

CCNc1cccc(C)c1
inactive: [1] | [2] | [3] | [4] | [5] | CD38, CD38 (gene 952) | CD40, CD40 (gene 958) | CD69, CD69 (gene 969) | [6] | [7] | [8] | [9] | [10] | [11] | [12]

Clc1cc(Cl)c(Cl)cc1Cl
inactive: [1] | [2] | [3] | [4] | [5] | CD38, CD38 (gene 952) | CD40, CD40 (gene 958) | CD69, CD69 (gene 969) | [6] | [7] | [8] | [9] | [10] | [11] | [12]

Cc1cccc(Nc2cc(Cl)nc(SCC(=O)O)n2)c1C
inactive: [1] | [2] | [3] | [4] | [5] | CD38, CD38 (gene 952) | CD40, CD40 (gene 958) | CD69, CD69 (gene 969) | [6] | [7] | [9] | [10] | [11] | [12]

CCCCCCCCCCC
inactive: [1] | [2] | [3] | [4] | [5] | CD38, CD38 (gene 952) | CD40, CD40 (gene 958) | CD69, CD69 (gene 969) | [6] | [7] | [9] | [10] | [11] | [12]

Oc1ccc2c(c1)OC[C@@H](N1CCC(O)(c3ccc(F)cc3)CC1)[C@H]2O
inactive: [1] | [2] | [3] | [4] | [5] | CD38, CD38 (gene 952) | CD40, CD40 (gene 958) | CD69, CD69 (gene 969) | [6] | [7] | [9] | [10] | [11] | [12] | [14]
active: [13] 6.22 µM
